# Measured values: the supplement of paper PMC7057948, “A genome-wide approach for identification and characterisation of metabolite-inducible systems” (Nature Communications, 2020)
# Experiments:
# Settings in all cases: inducer concentration 5 mM; 6 h; Cupriavidus necator H16; minimal medium + 0.4% gluconate
# [1] = system: AcoR/P_H16_RS19445 acetoin biosensor (pEH052); test: relative induction of RFP reporter vs primary effector (background-corrected); higher = stronger activation of the biosensor
# Description: (§1)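 C. necator H16 strains, each carrying one of 21 transcription factor/inducible promoter–mRFP biosensor plasmids, were grown in minimal medium in 96-well plates (robotic platform). Each was exposed to 46 structurally or metabolically related compounds at 5 mM at 30 °C. OD-normalised RFP fluorescence was read 6 h later and expressed as relative induction (%) = 100 × (FL compound − FL uninduced)/(FL primary inducer − FL uninduced); mean of n=4.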
# [2] = system: AraC/P_araBAD L-arabinose biosensor (pEH176); test: as above
# Description: as §1
# [3] = system: BenM/P_H16_RS09790 benzoate biosensor (pEH148); test: as above
# Description: as §1
# [4] = system: FdsR/P_H16_RS03165 formate biosensor (pEH134); test: as above
# Description: as §1
# [5] = system: GabR/P_H16_RS23655 GABA biosensor (pEH256); test: as above
# Description: as §1
# [6] = system: HpdR/P_H16_RS18295 3-hydroxypropanoate biosensor (pEH010); test: as above
# Description: as §1
# [7] = system: KynR/P_H16_RS14030 L-kynurenine biosensor (pEH136); test: as above
# Description: as §1
# [8] = system: NahR/P_H16_RS08125 salicylate biosensor (pEH042); test: as above
# Description: as §1
# [9] = system: OapR/P_H16_RS01330 beta-alanine biosensor (pEH147); test: as above
# Description: as §1
# [10] = system: PcaQ/P_H16_RS30145 3,4-dihydroxybenzoate biosensor (pEH161); test: as above
# Description: as §1
# [11] = system: PhgR/P_H16_RS05530 phenylglyoxylate biosensor (pEH155); test: as above
# Description: as §1
# [12] = system: PhhR/P_H16_RS18365 L-phenylalanine biosensor (pEH137); test: as above
# Description: as §1
# [13] = system: SauR/P_H16_RS13695 sulfonatoacetate biosensor (pEH157); test: as above
# Description: as §1
# [14] = system: TtdR/P_H16_RS10665 tartrate biosensor (pEH083); test: as above
# Description: as §1
# [15] = system: XdhR/P_H16_RS05055 xanthine biosensor (pEH154); test: as above
# Description: as §1
# [16] = system: heterologous inducible system pEH002 (rhamnose/acrylate/cumate/itaconate set); test: as above
# Description: as §1
# [17] = system: heterologous inducible system pEH020 (rhamnose/acrylate/cumate/itaconate set); test: as above
# Description: as §1
# [18] = system: heterologous inducible system pEH040 (rhamnose/acrylate/cumate/itaconate set); test: as above
# Description: as §1
# [19] = system: heterologous inducible system pEH086 (rhamnose/acrylate/cumate/itaconate set); test: as above
# Description: as §1
# [20] = system: AcoR/P_H16_RS19445 acetoin biosensor (pEH052); test: relative induction of RFP reporter vs primary effector; higher = stronger activation
# Description: (§2)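 Orthogonality screen of 21 primary inducers against 21 transcription factor/inducible promoter–mRFP biosensors in C. necator H16 in minimal medium, robotic 96-well format, 5 mM inducer, 30 °C. OD-normalised RFP fluorescence was read 6 h later and expressed as relative induction (%) = 100 × (FL compound − FL uninduced)/(FL primary inducer − FL uninduced); mean of n=4. Cognate pairs (100% by definition) omitted.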
# [21] = system: AraC/P_araBAD L-arabinose biosensor (pEH176); test: as above
# Description: as §2
# [22] = system: BadR/P_H16_RS27200 cyclohexanecarboxylate biosensor (pEH159); test: as above
# Description: as §2
# [23] = system: BenM/P_H16_RS09790 benzoate biosensor (pEH148); test: as above
# Description: as §2
# [24] = system: GabR/P_H16_RS23655 GABA biosensor (pEH256); test: as above
# Description: as §2
# [25] = system: HpdA/P_H16_RS24175 L-tyrosine biosensor (pEH158); test: as above
# Description: as §2
# [26] = system: NahR/P_H16_RS08125 salicylate biosensor (pEH042); test: as above
# Description: as §2
# [27] = system: OapR/P_H16_RS01330 beta-alanine biosensor (pEH147); test: as above
# Description: as §2
# [28] = system: PcaQ/P_H16_RS30145 3,4-dihydroxybenzoate biosensor (pEH161); test: as above
# Description: as §2
# [29] = system: SauR/P_H16_RS13695 sulfonatoacetate biosensor (pEH157); test: as above
# Description: as §2
# [30] = system: TtdR/P_H16_RS10665 tartrate biosensor (pEH083); test: as above
# Description: as §2
# [31] = system: XdhR/P_H16_RS05055 xanthine biosensor (pEH154); test: as above
# Description: as §2
# [32] = system: heterologous L-rhamnose-inducible system; test: as above
# Description: as §2
# [33] = system: heterologous acrylate-inducible system; test: as above
# Description: as §2
# [34] = system: heterologous cumate-inducible system; test: as above
# Description: as §2
# [35] = system: heterologous itaconate-inducible system; test: as above
# Description: as §2
# [36] = system: FdsR/P_H16_RS03165 formate biosensor (pEH134); test: as above
# Description: as §2
# [37] = system: PhgR/P_H16_RS05530 phenylglyoxylate biosensor (pEH155); test: as above
# Description: as §2
# 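For relative induction of RFP reporter vs primary effector (background-corrected) in this document: RFP excited at 585 nm with emission read at 620 nm, culture medium blanks subtracted from fluorescence and absorbance prior to normalisation.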
smiles,measurement,setting,value
O=C(O)c1cccnc1 [nicotinate],relative induction of RFP reporter,[1],-2.26%
same,relative induction of RFP reporter,[2],0.00152%
same,relative induction of RFP reporter,[3],1.95%
same,relative induction of RFP reporter,[4],113%
same,relative induction of RFP reporter,[5],-1.65%
same,relative induction of RFP reporter,[6],0.0215%
same,relative induction of RFP reporter,[7],-0.289%
same,relative induction of RFP reporter,[8],0.0131%
same,relative induction of RFP reporter,[9],-0.669%
same,relative induction of RFP reporter,[10],-0.0619%
same,relative induction of RFP reporter,[11],-0.587%
same,relative induction of RFP reporter,[12],-0.498%
same,relative induction of RFP reporter,[13],0.0909%
same,relative induction of RFP reporter,[14],-0.44%
same,relative induction of RFP reporter,[15],0.0721%
same,relative induction of RFP reporter,[16],0.0144%
same,relative induction of RFP reporter,[17],-1.31%
same,relative induction of RFP reporter,[18],-1.49%
same,relative induction of RFP reporter,[19],0.0778%
"O=C(O)c1c(O)cccc1O [2,6-dihydroxybenzoate]",relative induction of RFP reporter,[1],2.22%
same,relative induction of RFP reporter,[2],0.019%
same,relative induction of RFP reporter,[3],0.0383%
same,relative induction of RFP reporter,[4],-4.96%
same,relative induction of RFP reporter,[5],1.87%
same,relative induction of RFP reporter,[6],0.277%
same,relative induction of RFP reporter,[7],0.406%
same,relative induction of RFP reporter,[8],8.29%
same,relative induction of RFP reporter,[9],0.369%
same,relative induction of RFP reporter,[10],0.0449%
same,relative induction of RFP reporter,[11],-0.403%
same,relative induction of RFP reporter,[12],0.0318%
same,relative induction of RFP reporter,[13],0.0103%
same,relative induction of RFP reporter,[14],-0.411%
same,relative induction of RFP reporter,[15],0.89%
same,relative induction of RFP reporter,[16],0.00673%
same,relative induction of RFP reporter,[17],2.01%
same,relative induction of RFP reporter,[18],0.428%
same,relative induction of RFP reporter,[19],0.26%
O=C(O)CCC(=O)O [succinate],relative induction of RFP reporter,[1],-1.14%
same,relative induction of RFP reporter,[2],-0.00365%
same,relative induction of RFP reporter,[3],-0.0349%
same,relative induction of RFP reporter,[4],6.43%
same,relative induction of RFP reporter,[5],-0.306%
same,relative induction of RFP reporter,[6],-0.187%
same,relative induction of RFP reporter,[7],0.402%
same,relative induction of RFP reporter,[8],0.0287%
same,relative induction of RFP reporter,[9],-0.209%
same,relative induction of RFP reporter,[10],-0.0829%
same,relative induction of RFP reporter,[11],-0.471%
same,relative induction of RFP reporter,[12],0.239%
same,relative induction of RFP reporter,[13],-0.0135%
same,relative induction of RFP reporter,[14],0.784%
same,relative induction of RFP reporter,[15],0.357%
same,relative induction of RFP reporter,[16],0.0102%
same,relative induction of RFP reporter,[17],-1.2%
same,relative induction of RFP reporter,[18],-1.6%
same,relative induction of RFP reporter,[19],0.338%
Oc1cccc(O)c1 [resorcinol],relative induction of RFP reporter,[1],1.11%
same,relative induction of RFP reporter,[2],-0.0083%
same,relative induction of RFP reporter,[3],0.0215%
same,relative induction of RFP reporter,[4],3.2%
same,relative induction of RFP reporter,[5],-1.35%
same,relative induction of RFP reporter,[6],-0.13%
same,relative induction of RFP reporter,[7],-0.206%
same,relative induction of RFP reporter,[8],0.04%
same,relative induction of RFP reporter,[9],-1.51%
same,relative induction of RFP reporter,[10],-0.109%
same,relative induction of RFP reporter,[11],0.115%
same,relative induction of RFP reporter,[12],0.365%
same,relative induction of RFP reporter,[13],0.0138%
same,relative induction of RFP reporter,[14],1.74%
same,relative induction of RFP reporter,[15],-0.161%
same,relative induction of RFP reporter,[16],-0.00943%
same,relative induction of RFP reporter,[17],-0.947%
same,relative induction of RFP reporter,[18],0.407%
same,relative induction of RFP reporter,[19],-0.0428%
O=C(O)C(=O)c1ccccc1 [phenylglyoxylate],relative induction of RFP reporter,[20],-2.12%
same,relative induction of RFP reporter,[21],-0.003%
same,relative induction of RFP reporter,[22],-0.214%
same,relative induction of RFP reporter,[23],16.8%
same,relative induction of RFP reporter,[24],-2.13%
same,relative induction of RFP reporter,[25],-0.159%
same,relative induction of RFP reporter,[26],0.00691%
same,relative induction of RFP reporter,[27],-1.44%
same,relative induction of RFP reporter,[28],-0.114%
same,relative induction of RFP reporter,[29],0.0193%
same,relative induction of RFP reporter,[30],-0.379%
same,relative induction of RFP reporter,[31],-1.19%
same,relative induction of RFP reporter,[32],-0.00891%
same,relative induction of RFP reporter,[33],-2.28%
same,relative induction of RFP reporter,[34],-1.12%
same,relative induction of RFP reporter,[35],-0.288%
O=C(O)c1ccccc1,relative induction of RFP reporter,[28],0.00574%
NCCC(=O)O [β-alanine],relative induction of RFP reporter,[20],-2.32%
same,relative induction of RFP reporter,[21],-0.0067%
same,relative induction of RFP reporter,[22],-0.428%
same,relative induction of RFP reporter,[23],-0.0408%
same,relative induction of RFP reporter,[36],-3.65%
same,relative induction of RFP reporter,[24],-1.1%
same,relative induction of RFP reporter,[25],-0.165%
same,relative induction of RFP reporter,[26],0.0063%
same,relative induction of RFP reporter,[28],-0.208%
same,relative induction of RFP reporter,[37],-0.344%
same,relative induction of RFP reporter,[29],-0.0116%
same,relative induction of RFP reporter,[30],0.268%
same,relative induction of RFP reporter,[31],-0.793%
same,relative induction of RFP reporter,[32],0.0016%
same,relative induction of RFP reporter,[33],-2.33%
same,relative induction of RFP reporter,[34],-1.44%
same,relative induction of RFP reporter,[35],-0.489%
C=C(CC(=O)O)C(=O)O [itaconate],relative induction of RFP reporter,[20],7.98%
same,relative induction of RFP reporter,[21],-0.0132%
same,relative induction of RFP reporter,[22],-0.216%
same,relative induction of RFP reporter,[23],-0.0396%
same,relative induction of RFP reporter,[36],-5.89%
same,relative induction of RFP reporter,[24],-1.61%
same,relative induction of RFP reporter,[25],-0.159%
same,relative induction of RFP reporter,[26],0.0104%
same,relative induction of RFP reporter,[27],-0.257%
same,relative induction of RFP reporter,[28],-0.0579%
same,relative induction of RFP reporter,[37],-0.453%
same,relative induction of RFP reporter,[29],0.0423%
same,relative induction of RFP reporter,[30],-0.0311%
same,relative induction of RFP reporter,[31],-0.326%
same,relative induction of RFP reporter,[32],0.00546%
same,relative induction of RFP reporter,[33],-0.778%
same,relative induction of RFP reporter,[34],-0.202%
OC1OC[C@H](O)[C@H](O)[C@H]1O (mixture of isomers) [L-arabinose],relative induction of RFP reporter,[20],-0.298%
same,relative induction of RFP reporter,[22],-0.67%
same,relative induction of RFP reporter,[23],-0.0174%
same,relative induction of RFP reporter,[36],-1.73%
same,relative induction of RFP reporter,[24],-0.944%
same,relative induction of RFP reporter,[25],0.0304%
same,relative induction of RFP reporter,[26],-0.0109%
same,relative induction of RFP reporter,[27],-0.0273%
same,relative induction of RFP reporter,[28],-0.0772%
same,relative induction of RFP reporter,[37],-0.169%
same,relative induction of RFP reporter,[29],-0.00743%
same,relative induction of RFP reporter,[30],-0.392%
same,relative induction of RFP reporter,[31],-0.221%
same,relative induction of RFP reporter,[32],0.00935%
same,relative induction of RFP reporter,[33],-0.681%
same,relative induction of RFP reporter,[34],-0.337%
same,relative induction of RFP reporter,[35],0.00235%
